# Laboratory results: the supplement of paper PMC8728848
# The full list was thinned out, with the strongest signals kept by preference.
# What was measured:
# Test in all cases: glycan array binding signal (z-score within array); higher = stronger binding
# Conditions in all cases: glycan notation: IUPAC condensed, linker removed
# [1] = molecular target: Fuc(a1-2)Gal(b1-4)GlcNAc(b1-2)Man(a1-3)[Fuc(a1-2)Gal(b1-4)GlcNAc(b1-2)Man(a1-6)]Man(b1-4)GlcNAc(b1-4)[Fuc(a1-6)]GlcNAc
# Method in brief: (§1)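 Arrays were curated from the Consortium for Functional Glycomics database, 3228 in total, and kept only where the protein sequence was available. Binding is expressed as a within-array Z-score. This score was averaged across arrays of the same protein sequence at different concentrations or buffers and across linkers, and negative values can be read as non-binding.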
# [2] = molecular target: Fuc(a1-2)[GalNAc(a1-3)]Gal(b1-3)GlcNAc(b1-3)GalNAc
# Method in brief: as §1
# [3] = molecular target: Fuc(a1-2)[GalNAc(a1-3)]Gal(b1-4)[Fuc(a1-3)]GlcNAc(b1-3)GalNAc
# Method in brief: as §1
# [4] = molecular target: Fuc(a1-3)[Gal(b1-4)]GlcNAc(b1-2)Man(a1-3)[Fuc(a1-3)[Gal(b1-4)]GlcNAc(b1-2)Man(a1-6)]Man(b1-4)GlcNAc(b1-4)GlcNAc
# Method in brief: as §1
# [5] = molecular target: Gal(a1-3)Gal(b1-3)GlcNAc
# Method in brief: as §1
# [6] = molecular target: Gal(a1-3)Gal(b1-3)GlcNAc(b1-2)Man(a1-3)[Gal(a1-3)Gal(b1-3)GlcNAc(b1-2)Man(a1-6)]Man(b1-4)GlcNAc(b1-4)GlcNAc
# Method in brief: as §1
# [7] = molecular target: Gal(a1-3)Gal(b1-4)[Fuc(a1-3)]GlcNAc(b1-2)Man(a1-3)[Gal(a1-3)Gal(b1-4)[Fuc(a1-3)]GlcNAc(b1-2)Man(a1-6)]Man(b1-4)GlcNAc(b1-4)GlcNAc
# Method in brief: as §1
# [8] = molecular target: Gal(a1-3)GalNAc
# Method in brief: as §1
# [9] = molecular target: Gal(a1-3)[Gal(a1-4)]Gal(b1-4)GlcNAc
# Method in brief: as §1
# [10] = molecular target: Gal(a1-4)Gal(b1-4)Glc
# Method in brief: as §1
# [11] = molecular target: Gal(a1-4)Gal(b1-4)GlcNAc(b1-3)Gal(b1-4)Glc
# Method in brief: as §1
# [12] = molecular target: Gal(b1-3)GalNAc(b1-4)Gal(b1-4)Glc
# Method in brief: as §1
# [13] = molecular target: Gal(b1-3)GlcNAc(b1-3)Gal(b1-3)GlcNAc
# Method in brief: as §1
# [14] = molecular target: Gal(b1-3)GlcNAc(b1-3)Gal(b1-4)[Fuc(a1-3)]GlcNAc(b1-6)[Gal(b1-3)GlcNAc(b1-3)]Gal(b1-4)Glc
# Method in brief: as §1
# [15] = molecular target: Gal(b1-3)GlcNAc6S
# Method in brief: as §1
# [16] = molecular target: Gal(b1-3)[Fuc(a1-4)]GlcNAc(b1-6)GalNAc
# Method in brief: as §1
# [17] = molecular target: Gal(b1-4)GlcNAc
# Method in brief: as §1
# [18] = molecular target: Gal(b1-4)GlcNAc(b1-3)Gal(b1-4)GlcNAc(b1-3)Gal(b1-4)GlcNAc(b1-3)Gal(b1-4)GlcNAc(b1-2)[Gal(b1-4)GlcNAc(b1-3)Gal(b1-4)GlcNAc(b1-3)Gal(b1-4)GlcNAc(b1-3)Gal(b1-4)GlcNAc(b1-6)]Man(a1-6)[Gal(b1-4)GlcNAc(b1-3)Gal(b1-4)GlcNAc(b1-3)Gal(b1-4)GlcNAc(b1-3)Gal(b1-4)GlcNAc(b1-2)Man(a1-3)]Man(b1-4)GlcNAc(b1-4)[Fuc(a1-6)]GlcNAc
# Method in brief: as §1
# [19] = molecular target: GalNAc(a1-3)Gal
# Method in brief: as §1
# [20] = molecular target: GalNAc(b1-3)Gal(a1-4)Gal(b1-4)GlcNAc
# Method in brief: as §1
# [21] = molecular target: GalNAc(b1-3)Gal(a1-6)Gal(b1-4)Glc
# Method in brief: as §1
# [22] = molecular target: GalNAc(b1-4)GlcNAc
# Method in brief: as §1
# [23] = molecular target: GalNAc(b1-6)GalNAc
# Method in brief: as §1
# [24] = molecular target: Glc(a1-6)Glc(a1-6)Glc
# Method in brief: as §1
# [25] = molecular target: GlcNAc(a1-4)Gal(b1-4)GlcNAc(b1-3)Gal(b1-4)[Fuc(a1-3)]GlcNAc(b1-3)Gal(b1-4)[Fuc(a1-3)]GlcNAc
# Method in brief: as §1
# [26] = molecular target: GlcNAc(b1-3)Gal(b1-4)GlcNAc
# Method in brief: as §1
# [27] = molecular target: GlcNAc(b1-3)Gal(b1-4)GlcNAc(b1-2)Man(a1-3)[GlcNAc(b1-3)Gal(b1-4)GlcNAc(b1-2)Man(a1-6)]Man(b1-4)GlcNAc(b1-4)GlcNAc
# Method in brief: as §1
# [28] = molecular target: GlcNAc(b1-3)Gal(b1-4)GlcNAc(b1-2)[GlcNAc(b1-3)Gal(b1-4)GlcNAc(b1-6)]Man(a1-6)[GlcNAc(b1-3)Gal(b1-4)GlcNAc(b1-2)Man(a1-3)]Man(b1-4)GlcNAc(b1-4)GlcNAc
# Method in brief: as §1
# [29] = molecular target: GlcNAc(b1-3)Gal(b1-4)GlcNAc(b1-3)Gal(b1-4)GlcNAc(b1-2)Man(a1-3)[GlcNAc(b1-3)Gal(b1-4)GlcNAc(b1-3)Gal(b1-4)GlcNAc(b1-2)Man(a1-6)]Man(b1-4)GlcNAc(b1-4)GlcNAc
# Method in brief: as §1
# [30] = molecular target: Man(a1-2)Man(a1-6)[Man(a1-3)]Man(a1-6)[Man(a1-2)Man(a1-2)Man(a1-3)]Man(b1-4)GlcNAc(b1-4)GlcNAc
# Method in brief: as §1
# [31] = molecular target: Neu5Ac(a2-3)Gal(b1-3)GalNAc
# Method in brief: as §1
# [32] = molecular target: Neu5Ac(a2-3)Gal(b1-3)GalNAc(b1-4)[Neu5Ac(a2-8)Neu5Ac(a2-3)]Gal(b1-4)Glc
# Method in brief: as §1
# [33] = molecular target: Neu5Ac(a2-3)Gal(b1-4)GlcNAc(b1-3)Gal(b1-4)GlcNAc(b1-3)Gal(b1-4)GlcNAc
# Method in brief: as §1
# [34] = molecular target: Neu5Ac(a2-3)Gal(b1-4)GlcNAc(b1-6)[Gal(b1-3)]GalNAc
# Method in brief: as §1
# [35] = molecular target: Neu5Ac(a2-3)Gal6S(b1-4)GlcNAc
# Method in brief: as §1
# [36] = molecular target: Neu5Ac(a2-3)[GalNAc(b1-4)]Gal(b1-4)GlcNAc
# Method in brief: as §1
# [37] = molecular target: Neu5Ac(a2-3)[GalNAc(b1-4)]Gal(b1-4)GlcNAc(b1-3)GalNAc
# Method in brief: as §1
# [38] = molecular target: Neu5Ac(a2-6)Gal(b1-4)GlcNAc(b1-2)[Neu5Ac(a2-6)Gal(b1-4)GlcNAc(b1-6)]Man(a1-6)[Neu5Ac(a2-6)Gal(b1-4)GlcNAc(b1-2)Man(a1-3)][GlcNAc(b1-4)]Man(b1-4)GlcNAc(b1-4)GlcNAc
# Method in brief: as §1
# [39] = molecular target: Neu5Ac(a2-6)Gal(b1-4)GlcNAc(b1-3)Gal(b1-4)GlcNAc(b1-3)Gal(b1-4)GlcNAc(b1-2)Man(a1-3)[Neu5Ac(a2-6)Gal(b1-4)GlcNAc(b1-3)Gal(b1-4)GlcNAc(b1-3)Gal(b1-4)GlcNAc(b1-2)Man(a1-6)]GalNAc
# Method in brief: as §1
# [40] = molecular target: Neu5Ac(a2-6)GalNAc
# Method in brief: as §1
# [41] = molecular target: Neu5Ac(a2-6)GalNAc(b1-4)GlcNAc
# Method in brief: as §1
# [42] = molecular target: Neu5Ac(a2-8)Neu5Ac(a2-3)[Gal(b1-3)GalNAc(b1-4)]Gal(b1-4)Glc
# Method in brief: as §1
# [43] = molecular target: Neu5Ac(b2-6)Gal(b1-4)GlcNAc
# Method in brief: as §1
# [44] = molecular target: Neu5Gc(a2-6)GalNAc
# Method in brief: as §1
binder,measurement,setting,value
pilr alpha (protein) MLYGVTQPKHLSASMGGSVEIPFSFYYPWELATAPDVRISWRRGHFHRQSFYSTRPPSIHKDYVNRLFLNWTEGQKSGFLRISNLQKQDQSVYFCRVELDTRSSGRQQWQSIEGTKLSIT,glycan array binding signal (z-score),[1],0.117
same,glycan array binding signal (z-score),[2],-0.147
same,glycan array binding signal (z-score),[3],6.68
same,glycan array binding signal (z-score),[4],-1.03
same,glycan array binding signal (z-score),[5],0.373
same,glycan array binding signal (z-score),[6],-0.319
same,glycan array binding signal (z-score),[7],-0.503
same,glycan array binding signal (z-score),[8],2.27
same,glycan array binding signal (z-score),[9],7.86
same,glycan array binding signal (z-score),[10],1.77
same,glycan array binding signal (z-score),[11],-0.604
same,glycan array binding signal (z-score),[12],2.46
same,glycan array binding signal (z-score),[13],-0.764
same,glycan array binding signal (z-score),[14],0.008
same,glycan array binding signal (z-score),[15],-0.425
same,glycan array binding signal (z-score),[16],-0.479
same,glycan array binding signal (z-score),[17],-0.271
same,glycan array binding signal (z-score),[18],2.72
same,glycan array binding signal (z-score),[19],0.654
same,glycan array binding signal (z-score),[20],2.72
same,glycan array binding signal (z-score),[21],-0.342
same,glycan array binding signal (z-score),[22],8.03
same,glycan array binding signal (z-score),[23],0.632
same,glycan array binding signal (z-score),[24],-0.27
same,glycan array binding signal (z-score),[25],0.876
same,glycan array binding signal (z-score),[26],-0.07
same,glycan array binding signal (z-score),[27],0.049
same,glycan array binding signal (z-score),[28],1.61
same,glycan array binding signal (z-score),[29],1.68
same,glycan array binding signal (z-score),[30],-0.021
same,glycan array binding signal (z-score),[31],-0.231
same,glycan array binding signal (z-score),[32],-0.149
same,glycan array binding signal (z-score),[33],-0.173
same,glycan array binding signal (z-score),[34],-0.533
same,glycan array binding signal (z-score),[35],-0.007
same,glycan array binding signal (z-score),[36],-0.65
same,glycan array binding signal (z-score),[37],0.118
same,glycan array binding signal (z-score),[38],0.09
same,glycan array binding signal (z-score),[39],1.89
same,glycan array binding signal (z-score),[40],-0.546
same,glycan array binding signal (z-score),[41],-0.492
same,glycan array binding signal (z-score),[42],-0.167
same,glycan array binding signal (z-score),[43],-0.768
same,glycan array binding signal (z-score),[44],-0.353
